# FMDV RLuc = Primary qHTS Assay for Foot and Mouth Disease Virus Antivirals against NCGC Sytravon and CBC Compound Libraries: Renilla Luciferase Signal. FMDV replicon cells, Renilla luciferase signal. Potency, µM (series often up to 57.5 µM), for inactives: top-dose activity change, negative = inhibition, actives largely listed as inhibitors. 120,000 compounds, 0.32% hits; also: nearly all actives have a fitted effect of over 55% in size
# FMDV FLuc = Primary qHTS Assay for Foot and Mouth Disease Virus Antivirals against NCGC Sytravon and CBC Compound Libraries: Firefly Luciferase Signal. Potency, µM (doses to about 57.5 µM), without a hit: at the highest dose activity change, negative = inhibition, hits mostly inhibitors. AID 1745856, 2022. FMDV antiviral cell assay, firefly luciferase signal. 120,000 compounds, 0.23% hits; also: nearly all actives have a fitted effect of over 60% in size
# Starred values were filed as active, the others as inactive; u = inconclusive. This is a sample that favours compounds with a hit; in the whole collection about 0.4% have one here. Calls follow the shape of the full dose curve. % is scaled to controls: 0 for no effect and ±100 for the full control effect; potency is read from the fitted curve at half-maximal effect.
SMILES,FMDV RLuc,FMDV FLuc
Cc1ccc(C)c(-c2csc(Nc3ccc(S(N)(=O)=O)cc3)n2)c1,17.8µM*,u
Cc1ccc(-c2nc(SCC(=O)N3CCCC3c3ccc4c(c3)OCCO4)n[nH]2)cc1 (stereo not drawn),20µM*,u
COc1ccc(C(=O)Nc2nc(-c3nnn(-c4ccc(F)cc4F)c3C)ns2)cc1,15.2%,43.3%
CC(=O)Nc1ccc(S(=O)(=O)N2CCCCCC2c2ccc(C)s2)cc1 (stereo not drawn),114.3%,9.5%
Cc1ccc(-c2cc(C(=O)O)c3ccc(Br)cc3n2)o1,-2.4%,24.0%
CCN1CCN(c2oc(-c3ccc(F)cc3)nc2C#N)CC1,2.6%,22.3%
COc1ccccc1CNC(=O)Cn1c(=O)ccc2cc(S(=O)(=O)N3CCC(C)CC3)ccc21,55.7%,9.9%
O=C1CN(C(=O)c2cc3cc(Cl)ccc3[nH]2)CCN1,2.0%,63.3%
COc1cccc(CNC(=O)c2cc3cc(OC)ccc3[nH]2)c1,11.0%,6.8%
Nc1nccnc1C(=O)NCc1ccccc1,9.9%,21.8%
CCC(CC)C(=O)Nc1nnc(SCc2cc(=O)c3ccccc3[nH]2)s1,8.91µM*,12.6µM*
COc1cc(CN2CCC(C(O)(c3ccccc3)c3ccccc3)CC2)ccc1OCc1ccccc1,35.5µM*,u
CCn1c2c(c(=O)n3ncc(C(=O)Nc4ccc(F)c(Cl)c4)c13)CN(Cc1ccc(OC)cc1)CC2,-4.1%,-8.4%
COC(=O)c1ccc(COc2ccc3c(-c4ccc(F)cc4)noc3c2)cc1,15.8%,15.8%
COc1ccc(Nc2cc(C)nc(Nc3ccc(NC(=O)CCc4ccccc4)cc3)n2)cc1,u,12.6µM*
Cn1nc(CC(=O)Nc2ccc(Cl)cc2)c2ccccc2c1=O,2.82µM*,u
CC(=O)Nc1ccc(S(=O)(=O)N2CCC(NC(=O)CCC(C)C)CC2)cc1,3.8%,12.0%
c1ccc(Nc2nc(NCc3ccco3)c3ccccc3n2)cc1,u,-7.0%
CCc1ccc2occ(CC(=O)Nc3ccc(C)c(C)c3)c2c1,u,25.1µM*
O=C(COc1ccc2c(-c3ccc(F)cc3)noc2c1)OCc1ccccc1,0.7%,2.82µM*
COc1ccc2[nH]c(C)c(CCNCc3ccc(C(F)(F)F)cc3)c2c1,4.47µM*,u
CCSc1n[nH]c2nc3c(c(=O)n12)C(C)(CC)Cc1ccccc1-3 (stereo not drawn),-7.2%,4.6%
O=C(NC1CCCCC1C(F)(F)F)c1ccc2ncsc2c1 (stereo not drawn),144.0%,8.91µM*
Cc1nc(N2CCC(C(=O)Nc3cccc(Cl)c3C)CC2)c2c(C)c(C)oc2n1,-2.7%,-3.4%
CCC1CN(C(=O)N2CCC(C(=O)N3CCN(c4cccc(C)c4C)CC3)CC2)c2ccccc2O1 (stereo not drawn),28.2µM*,u
SMILES,FMDV RLuc,FMDV FLuc
COc1cc(NC(=O)c2cc3ccccc3o2)ccc1NC(=O)c1ccccc1Cl,-11.2%,13.0%
COc1ccc(/C=C(/C#N)c2nc3ccccc3[nH]2)cc1,213.2%,144.6%
CCN1CCN(C(C(=O)O)c2c[nH]c3ccc(NC(=O)c4ccccc4)cc23)CC1 (stereo not drawn),-8.4%,14.2%
Cc1cc(N2CCOCC2)nc(Nc2ccc(NC(=O)CCc3ccccc3)cc2)n1,3.98µM*,5.01µM*
O=C(O)c1cc2ccccc2c2cccnc12,-13.4%,-11.9%
O=C(Nc1ccc(-n2cccn2)c(F)c1)C1CCN(C(=O)c2ccco2)CC1,-19.3%,-6.9%
O=c1[nH]nc(-c2ccco2)c2c1Nc1nnnn1C2c1ccc(Cl)cc1 (stereo not drawn),0.0%,0.0%
Cc1cc(/C=C(/C#N)c2ccccn2)c(C)n1C1CC1,17.4%,237.5%
CCCn1nc(C(=O)OCc2nc(-c3ccccc3)no2)c2ccccc2c1=O,-9.8%,2.9%
Cc1ccc(N2C(=O)CSC23C(=O)N(CC(=O)Nc2ccc(C(C)C)cc2)c2ccccc23)cc1C (stereo not drawn),-26.5%,u
Cn1c(SCc2nc(-c3ccc(C(F)(F)F)cc3)no2)nc2ccsc2c1=O,17.8µM*,22.4µM*
CCCCNC(=O)c1cc2n(n1)CCCN(Cc1ccc(C)cc1)C2=O,34.4%,2.7%
C=CCOc1cccc(NC(=O)c2ccncc2)c1,10.6%,32.9%
CCc1ccccc1Nc1nn2c(=O)c3ccc(C(=O)NCCc4ccccc4)cc3nc2s1,0.0%,0.0%
Nc1nccnc1C(=O)NCc1ccc(Oc2cccc(F)c2)nc1,8.91µM*,u
COc1ccccc1OCCn1cc(C(=O)C(F)(F)F)c2cc(Br)ccc21,-9.5%,-3.2%
Cn1c(CN2CCOCC2)nnc1SCc1ccc(Br)cc1,7.5%,-8.7%
COc1cc(CNC(=O)c2ccc3nc(CCc4ccccc4)oc3c2)cc(OC)c1OC,15.0%,-23.5%
CCNc1nc(SC(C)C(=O)NC2CC2)nc2ccccc12 (stereo not drawn),23.8%,44.8%
Nc1nc(F)nc2c1ncn2[C@@H]1O[C@H](CO)[C@@H](O)[C@@H]1O,14.1µM*,u
Cn1nc(CC(=O)Nc2ccc(F)cc2Cl)c2ccccc2c1=O,7.08µM*,u
COc1ccc(CC(=O)Nc2ccc3nc(Nc4ccc(OC)cc4)cc(C)c3c2)cc1,0.0%,u
Cc1ccc(S(=O)(=O)CCC(=O)N2CCN(c3nc4c(C)c(Cl)ccc4s3)CC2)cc1,-11.0%,-0.5%
O=C(/C=C/c1ccc(Cl)cc1)c1ccccc1O,5.2%,51.8%
CC(=O)N1CCN(Cc2coc(-c3ccc(Cl)cc3)n2)CC1,u,12.0%
SMILES,FMDV RLuc,FMDV FLuc
Cc1cc(N2CCCC2)nc(Nc2ccc(NC(=O)Nc3ccc(Cl)cc3)cc2)n1,13.2%,47.9%
CCOc1ccc(C(=O)Nc2sc(C)c(CC)c2C#N)cc1,8.8%,127.4%
CN(C(=O)CSc1nc2ccc(NC(=O)COc3ccc(Cl)cc3)cc2s1)c1ccccc1,-13.4%,-18.7%
Cc1c2cnn(-c3ccccc3)c(=O)c2c(C)n1CC(=O)N1CCN(c2cccc(Cl)c2)CC1,-2.8%,-7.8%
COc1ccc2sc(N(Cc3cccnc3)C(=O)c3cccs3)nc2c1,3.16µM*,u
COCCn1c(=O)[nH]c(=O)c2c3c(cnc21)C(=O)CC(c1cccs1)C3 (stereo not drawn),-13.2%,-11.7%
COc1ccc(C(=O)Nc2nc(-c3nnn(-c4ccccc4Br)c3C)ns2)cc1,14.1µM*,14.1µM*
COc1cc(CN(C(=O)c2ccc(OC(C)C)cc2)c2ccccn2)cc(OC)c1OC,10µM*,u
O=Cc1cc(Cl)c(O)c(Br)c1,-5.7%,5.0%
COc1ccc(CNc2oc(-c3ccco3)nc2C#N)cc1,0.0%,0.0%
CCOc1ccc(CN2CCN(c3ncnc4sccc34)CC2)cc1,0.891µM*,1.12µM*
COc1ccc2c(c1)c(C(C)=O)c(C)n2CCc1ccccc1,11.2µM*,u
COc1ccc2[nH]c(C)c(CCNCc3cccc(F)c3)c2c1,35.7%,3.7%
CCC1CN(C(=O)N2CCC(C(=O)NCc3ccccc3C)CC2)c2ccccc2O1 (stereo not drawn),17.3%,-13.7%
COc1ccc(S(=O)(=O)N(C)C)cc1NC(=O)Cc1nn(C)c(=O)c2ccccc12,29.0%,0.0%
COc1ccccc1NC(=O)Cc1nn(C)c(=O)c2ccccc12,10µM*,10µM*
COc1ccc(CNC(=O)c2nc(S(=O)(=O)Cc3ccccc3)ncc2Cl)cc1,1.8%,22.4µM*

# Assay outcomes as filed in PubChem.
